Data from the supplement of paper PMC3334620.
In all, about 33,000 sequences were measured (“E-score (-0.5 to 0.5)”: median about -0.054, highest 2% from about 0.35 on). This is one part of a sample in which the highest values are shown more often than they occur.

biological target: T1, Stb5 (UniProt P38699); assay: PBM E-score (8-mer binding enrichment) (E-score (-0.5 to 0.5)); higher = stronger / more preferred TF binding; conditions: protein concentration: 200 nM; construct: GST-full length
T1 sequence: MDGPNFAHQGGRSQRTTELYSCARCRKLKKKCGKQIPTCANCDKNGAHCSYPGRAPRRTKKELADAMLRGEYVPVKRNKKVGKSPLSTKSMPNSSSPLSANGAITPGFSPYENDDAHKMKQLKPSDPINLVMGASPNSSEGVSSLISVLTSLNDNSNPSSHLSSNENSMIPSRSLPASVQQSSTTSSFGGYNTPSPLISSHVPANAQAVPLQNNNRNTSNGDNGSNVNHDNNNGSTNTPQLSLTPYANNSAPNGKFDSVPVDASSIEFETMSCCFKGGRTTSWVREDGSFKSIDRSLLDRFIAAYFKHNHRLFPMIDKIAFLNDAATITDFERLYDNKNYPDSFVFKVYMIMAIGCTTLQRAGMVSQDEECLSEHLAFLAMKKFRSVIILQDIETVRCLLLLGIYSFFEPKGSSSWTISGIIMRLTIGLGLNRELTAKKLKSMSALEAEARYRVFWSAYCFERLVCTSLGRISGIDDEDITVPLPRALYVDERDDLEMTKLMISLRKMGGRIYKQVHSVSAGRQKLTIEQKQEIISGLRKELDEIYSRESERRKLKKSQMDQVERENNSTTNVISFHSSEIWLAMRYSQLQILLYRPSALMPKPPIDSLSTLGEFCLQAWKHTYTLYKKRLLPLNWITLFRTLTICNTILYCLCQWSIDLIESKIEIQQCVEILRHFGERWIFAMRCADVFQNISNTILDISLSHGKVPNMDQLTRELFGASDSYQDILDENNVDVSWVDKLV
Procedure, shortened: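 PURExpress in vitro transcription/translation supplied GST-tagged yeast transcription factors, either full-length or DNA-binding domain. Applied at about 100-200 nM to universal all-10-mer Agilent arrays double-stranded by primer extension, the bound protein was detected with fluorescent anti-GST. E-scores, modified Wilcoxon-Mann-Whitney statistics, were given by the Universal PBM Analysis Suite to ungapped eight-base words pooled with their reverse complements after masliner normalisation.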

Sequence	PBM E-score
AAGTCCGT	0.454
GCCCTTAC	-0.0337
ATTCAGCC	-0.129
GCTTGGCC	0.143
GTACTCCA	-0.229
AAAAAGAA	0.175
ACTCGGTA	-0.00538
AAACTTGT	-0.145
AGACCGAT	0.272
CGGTGTAG	0.323
CCTGCCCC	0.0235
ACTCCGCC	0.384
GCCACCGA	0.139
AACGAGGC	-0.168
GACCGCGA	0.31
CCCGTCGG	0.435
CGGTCGGC	0.352
ATGGTCAG	-0.183
GGGACTGA	-0.172
ACTCCGCG	0.357
AGATCAAC	-0.251
ACGACGGA	0.227
CACCGTTC	0.368
ACCAGTGA	-0.215
CCTGTGAC	-0.0962

Sequence	PBM E-score
ACTTTCCA	-0.0496
ATCTCCAC	0.0569
AGGCGGAC	0.356
GCCCGTTA	0.228
ATAATGCG	0.0614
GCAAAAGA	-0.0404
CGCGTCAC	-0.194
CCCATATA	0.0651
ATAAACGA	0.0369
AAATTCAG	-0.221
GGCGGTCA	0.342
AGGGCTTA	0.12
AGCGGACA	0.393
ATGCTCCC	-0.0728
AATCCGCG	0.21
AGACCCCG	0.394
CTAATGCC	0.285
CGTATTAC	0.188
ATTGCAGA	-0.201
CGAATAGC	0.0153
CCGCGCGG	0.404
GTGCACCA	-0.17
AACGGGGG	0.296
AACGGTGG	0.245
GCCGCCGC	0.391

Sequence	PBM E-score
ATTGAGCC	0.0599
CCCTGGCG	0.114
CAAACACC	0.352
CGCCGGAC	0.396
GACCGGAC	0.387
GTCTTTTA	-0.0581
CACACCGC	0.394
GTTCATCA	-0.136
AACCACCG	0.406
AGGCCCGA	0.314
AGACCCGC	0.36
ACTTGCAT	0.0144
CTCATCGC	-0.0444
AAGGTGAT	0.117
GTCGCCGA	0.19
CAGTCCGC	0.252
ATCTCCGG	0.423
CGACTTAC	0.0696
CCCGGTGA	0.261
GCACCGGC	0.353
ACGAGAAA	-0.0778
CAATTGTC	-0.0888
TACCGCGA	0.324
AGGTCCCA	-0.357
CTTCACAC	-0.0447

Sequence	PBM E-score
AGCGGCAG	0.276
ACTTGACC	-0.0754
ACGGGAAC	0.205
AAATGTTC	-0.138
AGCCTTAA	-0.0403
AAGCCGCT	0.134
CTCCGCTA	0.349
AATTCCGA	0.265
CGATAACC	0.16
ACCCCGCT	0.437
AATCTGCA	-0.273
AGGGAATA	0.0674
CGTCGGAC	0.38
AGCGGTAA	0.34
AGGTCCAC	-0.0841
GGTCCGAC	0.411
AACCGGTG	0.306
CGACCCGA	0.117
AGCTCCCC	-0.226
GGCAGTAC	0.0214
GAGGTATC	-0.0164
ACGTTGAA	-0.0556
ACTGAAGC	-0.111
AGAATCTG	-0.0539
GCCCCGCA	0.262

Sequence	PBM E-score
CCACCGAC	0.346
AGCGATGC	-0.112
AACCCCCC	0.0126
CACAATGA	-0.244
CTCCCCGC	0.248
ATAATCCG	0.103
GCAAGACC	0.146
CCAAGTAG	-0.293
CCTTAATC	0.109
AAGGATCT	-0.117
ATCCCGAT	0.238
CTCCCGAG	-0.213
TACCCCCA	-0.114
CAGCAAGG	-0.369
GGGGTGCA	0.0203
AACGGTGC	0.332
AGGGCCGA	0.354
ACTTAAAC	-0.0316
CACCGTCG	0.373
AACGCCGA	0.456
CGTCGGCA	0.334
CACTGCAA	-0.139
ACCGCCCT	0.268
ACGATATG	-0.0261
CTTGCCAC	-0.0929

Sequence	PBM E-score
AAAAGCCG	0.38
CCCCGGTC	0.369
TCAAGTCA	-0.175
AATCCCGG	0.352
GAGGTCCC	-0.19
CAATCCGG	0.167
CGGTCCCA	0.358
CCACCTTC	-0.199
CCCGTCGA	0.206
ACCGGCGG	0.403
AGACGCCC	0.0667
CTGTCCGA	0.201
AGCTCTCC	-0.325
AATGGTGA	-0.231
AGAGTGCT	-0.0924
ACTCCGGC	0.307
CGTCCGGC	0.275
CAACACCC	-0.206
GATCGGAA	0.133
CCGATAGA	0.249
GCGCGAAA	0.0664
GCCTTCGA	-0.137
ACCAGCGA	0.0766
CGACACCC	0.0971
ATAGCGCG	0.0127

Sequence	PBM E-score
AAGAGTGC	-0.0116
CCAGCCAG	-0.223
CGGGTTTA	0.467
GACCCCCC	-0.259
CCCGACCG	0.355
CGCCGGCC	0.391
AGGTGCGA	0.0754
ATAATCCA	-0.0209
ACCCTAGG	-0.165
AGACCAGC	-0.285
CTTACTGA	-0.164
AAAGTAAG	-0.119
CGCAGCAG	-0.0406
AAAATCCG	0.345
TAAATCTA	-0.0639
CAGCGCCG	0.299
AATCCCCT	-0.165
GGTGTAAC	0.381
CTACTACC	0.216
GCAGAGTA	-0.202
AGTCCGGA	0.39
TATCCCGA	0.18
AACCGTTC	0.128
CGGGGTTC	0.388
CGGCCATC	0.157

Sequence	PBM E-score
AGCCGATA	0.0102
ACCCCGCA	0.382
AGCGCCAC	0.162
AATACCAG	-0.007
CACTACCC	-0.179
AAACCGAC	0.222
CTGAATCA	-0.177
AGTGCCGA	0.387
CTGCTAAA	0.00756
CATCCATG	-0.205
CGGCGTCC	0.277
ATATCACC	0.436
ACCTCTAT	-0.163
GCCGCCAC	0.191
AGGGCGCC	-0.0741
ATGCCCGG	0.318
ATCTCTGA	-0.172
CAACCGTC	-0.0245
ACCGCCGC	0.383
GAACCATC	-0.135
TCCAACAA	-0.129
AATTACCC	0.0888
GACCGAAC	0.145
ATCAAACA	-0.234
AAAGTACG	0.00248

Sequence	PBM E-score
AACGGTGT	0.425
CGCAGTTC	0.00085
CCATGCAA	-0.00387
CTATAATC	0.019
CCATGGCA	-0.0516
AATCATTG	-0.314
CACATCCG	0.0898
ACGGTGTG	0.288
GGCGGAAC	0.25
CGCGGACC	0.319
CACCGAAC	0.366
CCGACAGC	0.341
AGCTGTTA	-0.234
CCGCCGCA	0.301
CGGTCCTA	0.448
AACGCCAC	-0.0588
GGACGGAC	0.359
ACCCCGCC	0.463
AGCCCGAC	0.373
CGGCTATA	0.367
ATGTCCGC	0.443
GACACCGA	0.442
ATACATTC	-0.228
CCCCGCCG	0.381
GACCATCA	0.0409
